# Assay results published in the antibiotic and cytotoxicity screens of Wong et al. (2023).
# Out of some 39,000 compounds screened, about 3,300 (8.5%) were called active. The sample as a whole holds a higher share of actives than the screen did.
# System: HepG2
# Test: cytotoxicity call (relative viability < 0.9)
# Details: 10 µM
row,Compound,cytotoxicity call
1,CNC(=O)c1ccc(Nc2ncc(C(F)(F)F)c(NCc3nccnc3N(C)S(C)(=O)=O)n2)cc1,active
2,Cc1noc(C)c1S(=O)(=O)Nc1ccc2c(c1)CC(=O)N([C@H](C)CO)C[C@@H](C)[C@H](CN(C)S(=O)(=O)c1ccc(Cl)cc1)O2,inactive
3,C[C@H](CO)N1C[C@H](C)[C@@H](CN(C)C(=O)Nc2ccc3c(c2)OCO3)Oc2ccc(NC(=O)CCCN(C)C)cc2C1=O,inactive
4,C[C@@H]1CCCCO[C@@H](CN(C)CC2CCCCC2)[C@H](C)CN([C@H](C)CO)C(=O)c2cc(NS(=O)(=O)c3ccc(Cl)cc3)ccc2O1,active
5,CSCC[C@H](NC(=O)[C@@H](N)Cc1c[nH]c2ccccc12)C(=O)N[C@@H](CC(=O)O)C(=O)N[C@@H](Cc1ccccc1)C(N)=O,inactive
6,CC(C)CCN1CCn2c(CO)nnc2C1,inactive
7,C[C@@H]1CN([C@@H](C)CO)C(=O)c2cccc(NC(=O)Nc3cccc4ccccc34)c2O[C@H]1CN(C)S(=O)(=O)c1ccccc1F,inactive
8,CCS(=O)(=O)N1C[C@]2(CCN(CC2)Cc2cccc(c2)OC)c2c([nH]c3cc(ccc23)OC)[C@@H]1CO,inactive
9,C[C@H](CO)N1C[C@H](C)[C@H](CN(C)Cc2ccc(Cl)c(Cl)c2)Oc2ccc(NC(=O)Nc3ccccc3)cc2C1=O,inactive
10,Cn1cnc(-c2cc3nccc(Oc4ccc(NC(=S)NC(=O)Cc5ccccc5)cc4F)c3s2)c1,inactive
11,Cc1noc(C)c1S(=O)(=O)Nc1ccc2c(c1)CC(=O)N([C@@H](C)CO)C[C@@H](C)[C@@H](CN(C)C(=O)Nc1ccc3c(c1)OCO3)O2,inactive
12,CC(C)NC(=O)Nc1ccc2c(c1)CC(=O)N([C@H](C)CO)C[C@@H](C)[C@H](CN(C)S(=O)(=O)c1ccc(Cl)cc1)O2,inactive
13,COc1ccc(S(=O)(=O)Nc2ccc3c(c2)CC(=O)N([C@H](C)CO)C[C@@H](C)[C@@H](CN(C)Cc2ccc(-c4ccccc4)cc2)O3)cc1,active
14,S=C(NCCCc1cnc[nH]1)NCCCN(Cc1ccc(Cl)c(Cl)c1)c1ccc(Br)cn1,active
15,C[C@@H]1CN([C@@H](C)CO)C(=O)c2cc(NC(=O)C3CCCCC3)ccc2O[C@@H](C)CCCCO[C@@H]1CN(C)S(=O)(=O)c1ccc(Cl)cc1,inactive
16,C[C@@H]1CN([C@@H](C)CO)C(=O)c2cccc(NC(=O)Nc3ccc(C(F)(F)F)cc3)c2O[C@@H]1CN(C)C(=O)Nc1cccc2ccccc12,active
17,CO[C@H](CN(C)S(=O)(=O)c1ccc(C)cc1)[C@@H](C)CN([C@@H](C)CO)S(=O)(=O)c1cccc(Cl)c1,inactive
18,CCOC(=O)c1c(CN2CCN(c3ccccc3C)CC2)n(-c2ccccc2)c2cc(Br)c(O)cc12,inactive
19,O=C(CCCCCCC(=O)N/N=C/c1cccc(B(O)O)c1)NO,inactive
20,CN(C)CCCNC(=O)C[C@@H]1CC[C@H]2[C@@H](COc3ccc(NC(=O)c4cccc(F)c4)cc3C(=O)N2C)O1,inactive

row,Compound,cytotoxicity call
1,COc1ccc(C(=O)Nc2ccc3c(c2)C(=O)N(C)[C@H]2CC[C@@H](CC(=O)NCC4CC4)O[C@H]2CO3)cc1,inactive
2,C[C@H](CO)N1C[C@H](C)[C@@H](CN(C)C(=O)Nc2ccc(F)cc2)Oc2c(NC(=O)c3nc4ccccc4s3)cccc2C1=O,inactive
3,O=C(O)[C@H]1NC(=O)[C@@H]1Cc1ccccc1,inactive
4,C[C@@H]1CN([C@H](C)CO)C(=O)c2cc(NC(=O)C3CCCCC3)ccc2O[C@H]1CN(C)Cc1ccc(C(F)(F)F)cc1,inactive
5,CCS(=O)(=O)N1C[C@]2(CN(C2)S(=O)(=O)c2cn(cn2)C)c2c(n(c3cc(ccc23)OC)C)[C@@H]1CO,inactive
6,C[C@@H]1CCCCO[C@H](CN(C)Cc2ccc(Cl)c(Cl)c2)[C@@H](C)CN([C@@H](C)CO)C(=O)c2cc(NC(=O)Nc3ccc(F)cc3)ccc2O1,active
7,CC(C)CC#Cc1ccc2c(c1)O[C@@H](CN(C)S(=O)(=O)c1cccc(F)c1)[C@H](C)CN([C@@H](C)CO)S2(=O)=O,inactive
8,Cc1cc(O)cc(=O)o1,inactive
9,COc1ccc(NC(=O)Nc2ccc3c(c2)C(=O)N([C@@H](C)CO)C[C@H](C)[C@@H](CN(C)C(=O)Nc2cccc4ccccc24)O3)cc1,inactive
10,C[C@H]1CN([C@@H](C)CO)C(=O)Cc2cc(NC(=O)C3CCCCC3)ccc2O[C@@H]1CN(C)C(=O)Nc1cccc2ccccc12,inactive
11,Cl.O=c1n(CCCN2CCN(c3cccc(Cl)c3)CC2)nc2ccccn12,inactive
12,C[C@H]1CN([C@@H](C)CO)S(=O)(=O)c2ccc(C#Cc3ccc(F)cc3)cc2O[C@H]1CN(C)C(=O)CN(C)C,inactive
13,CC(=O)NCCCC[C@@H]1NC(=O)[C@@H]2C[C@H](C(=O)NCCCCCN)[C@H](c3ccc(O)cc3)N2C1=O,inactive
14,O=C(C[C@H]1CC[C@H]2[C@@H](COC[C@H](O)CN2C(=O)C2CC2)O1)NCc1ccncc1,inactive
15,C[C@H]1CCCCO[C@@H](CN(C)S(=O)(=O)c2ccc(Cl)cc2)[C@@H](C)CN([C@@H](C)CO)C(=O)c2cc(NS(=O)(=O)c3ccc(F)cc3)ccc2O1,inactive
16,COCC#Cc1ccc2c(c1)O[C@H](CN(C)Cc1ccccc1F)[C@@H](C)CN([C@H](C)CO)S2(=O)=O,inactive
17,O=c1cc(-c2ccccc2)ss1,inactive
18,CCCOC(=S)N[C@H]1OC[C@@H](O)[C@@H](O)[C@@H]1O,inactive
19,C[C@@H]1CN([C@H](C)CO)C(=O)c2cc(NC(=O)NC3CCCCC3)ccc2O[C@@H](C)CCCCO[C@@H]1CN(C)Cc1ccc(Cl)c(Cl)c1,inactive
20,C[C@H]1CN([C@@H](C)CO)C(=O)c2c(c3ccccc3n2C)-c2ccccc2CO[C@@H]1CN(C)CC1CCCCC1,active

row,Compound,cytotoxicity call
1,C[C@H]1CC/C=C\[C@H]2O[C@@]34C=CCN(Cn5nnc6ccccc65)C(=O)[C@H]3N(CCCO)C(=O)[C@@H]4[C@@H]2C(=O)O1,inactive
2,C[C@@H]1CN([C@@H](C)CO)C(=O)c2cc(NC(=O)CCC(F)(F)F)ccc2O[C@@H](C)CCCCO[C@H]1CN(C)Cc1ccc(Cl)c(Cl)c1,inactive
3,O=C(C[C@@H]1CC[C@H]2[C@@H](COC[C@@H](O)CN2C(=O)Nc2ccc(Cl)c(Cl)c2)O1)NCc1ccc(Cl)c(Cl)c1,active
4,COc1ccc(CN(C)C[C@@H]2OCCCC[C@H](C)Oc3ccc(NC(=O)Nc4ccc(C(F)(F)F)cc4)cc3C(=O)N([C@@H](C)CO)C[C@@H]2C)cc1,active
5,c1ccc(-c2nc3ccccc3o2)cc1,inactive
6,C[C@@H]1CN([C@@H](C)CO)C(=O)c2cc(NS(=O)(=O)c3ccc(F)cc3)ccc2O[C@@H](C)CCCCO[C@H]1CN(C)Cc1ccc2c(c1)OCO2,inactive
7,NC1CCN(C(=O)NC2CCCCC2)CC1,inactive
8,C[C@@H]1CN([C@@H](C)CO)C(=O)c2cc(NS(=O)(=O)c3ccc(Cl)cc3)ccc2O[C@@H](C)CCCCO[C@@H]1CN(C)S(=O)(=O)c1ccc(Cl)cc1,active
9,C[C@H](CO)N1C[C@H](C)[C@H](CN(C)C(=O)Nc2ccc(F)cc2)Oc2c(NC(=O)Nc3ccc(C(F)(F)F)cc3)cccc2C1=O,active
10,C[C@@H]1CN([C@H](C)CO)C(=O)c2cccc(NC(=O)Nc3ccc(F)cc3)c2O[C@@H]1CN(C)Cc1ccc(Oc2ccccc2)cc1,active
11,C[C@@H]1CCCCO[C@@H](CN(C)Cc2ccc3c(c2)OCO3)[C@@H](C)CN([C@@H](C)CO)C(=O)c2cc(NC(=O)NC3CCCCC3)ccc2O1,inactive
12,C[C@@H]1CCCCO[C@@H](CN(C)Cc2ccc(Cl)c(Cl)c2)[C@@H](C)CN([C@@H](C)CO)C(=O)c2cc(NC(=O)Nc3ccc4c(c3)OCO4)ccc2O1,active
13,C[C@H]1CN([C@@H](C)CO)C(=O)Cc2cc(NS(=O)(=O)c3cccs3)ccc2O[C@H]1CN(C)Cc1ccc(Oc2ccccc2)cc1,inactive
14,Cc1noc(C)c1NC(=O)Nc1ccc2c(c1)C(=O)N([C@@H](C)CO)C[C@@H](C)[C@H](CN(C)S(=O)(=O)c1ccccc1)OCCCC[C@@H](C)O2,inactive
15,CCCNC(=O)N(C)C[C@@H]1Oc2cc(-c3ccccc3F)ccc2S(=O)(=O)N([C@@H](C)CO)C[C@@H]1C,inactive
16,Cc1ccc(S(=O)(=O)Nc2ccc3c(c2)C(=O)N([C@@H](C)CO)C[C@@H](C)[C@@H](CN(C)Cc2ccc(C(=O)O)cc2)OCCCC[C@@H](C)O3)cc1,inactive
17,C[C@H]1CCCCO[C@H](CN(C)Cc2ccc3c(c2)OCO3)[C@@H](C)CN([C@@H](C)CO)C(=O)c2cc(NC(=O)Nc3ccc4c(c3)OCO4)ccc2O1,inactive
18,COc1ccc(C#Cc2ccc3c(c2)O[C@H](CN(C)C(C)=O)[C@H](C)CN([C@H](C)CO)S3(=O)=O)cc1,inactive
19,COc1ccc(S(=O)(=O)Nc2cccc3c2O[C@H](CN(C)Cc2ccc(Oc4ccccc4)cc2)[C@H](C)CN([C@H](C)CO)C3=O)cc1,inactive
